Screening results deposited in PubChem BioAssay by several laboratories.
Rows were chosen to be rich in hits. Some 4% of all compounds tested hit in one or more screens of this group.
Mdm2-MdmX inh: human Mdm2/MdmX binding inhibition. O15151+Q00987. SaOS-2 split-luciferase Mdm2/MdmX complementation, luminescence. inhibition, % at 8 µM. actives 3% (n = 330,000). AID 485346;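 active = inhibition of at least 50% at 8 µM in the primary screen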
Beta cell apopt: beta cell apoptosis inhibition; INS-1E cytokine-induced death, ATP luminescence, 48 h; percent of positive-control rescue, neutral wells zero; protection from apoptosis, % (no concentration beside the values); actives 0.8% (n = 300,000);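 active = Every replicate reaches about 75%, or at least half do and their mean reaches it too, limit read from the data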;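 also: 0% = cytokine-treated negative control wells and 100% = positive control rescue; higher means more ATP so stronger rescue from cytokine killing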
Jurkat NFkB inh: lowers PMA/ionomycin-induced NF-kB signal in Jurkat cells | PMA/ionomycin-induced NF-kB luciferase reporter, luminescence | inhibition, % at 4 µM | actives 0.53% (n = 330,000) | AID 435003; in the data active = inhibition above about 50%
697 NFkB inh: inhibitors of the PMA/ionomycin-induced NF-kB reporter in 697 B cells | 697 B-cell NF-kB luciferase reporter, 16 h | inhibition, % at 4 µM | actives 0.33% (n = 330,000); in the data active = inhibition above about 35%
Gli-Sufu block: Gli-Sufu pathway antagonism | actives 0.74% (n = 340,000) | inhibition, % at 5 µM | Sufu-KO-LIGHT fibroblasts, Gli luciferase reporter luminescence;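 active = inhibition above about 55%, limit read from the data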;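 also: 0% = DMSO-treated cells and 100% = wells with medium but no cells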
Mdm2-MdmX conf: human Mdm2/MdmX binding inhibition, confirmed; shares compounds with Mdm2-MdmX inh; luminescent assay; inhibition, % at 8 µM; actives 55% (n = 10,000); AID 489028; in the data active = inhibition above about 40%
Full FLuc ctr: counter-screen for Mdm2/MdmX inhibitors: full-length luciferase | actives 77% (n = 6,200) | shares compounds with Mdm2-MdmX inh | inhibition, % at 8 µM | SaOS-2 full-length luciferase counterscreen, luminescence;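 active = mean inhibition at 8 µM reaching about 37%, which flags the compound as non-specific, limit read from the data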;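 also: p53-null SaOS-2 cells with luciferase driven by a doxycycline-inducible promoter; compound on cells about two nights before reading with doxycycline added after day one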
Starred values were filed as active, the others as inactive.

Results for CC(C)(C)OC(=O)N[C@@H](Cc1ccccc1)c1nnc(S(=O)(=O)Cc2ccccc2)o1 ?
Mdm2-MdmX inh: 100*; Beta cell apopt: 49; Jurkat NFkB inh: 37; 697 NFkB inh: -23; Mdm2-MdmX conf: 70*; Full FLuc ctr: 0

Results for Cc1coc(NC(=O)CSc2nc(-c3ccc(Cl)cc3)cc(C(F)(F)F)c2C#N)n1 ?
Mdm2-MdmX inh: 44; Beta cell apopt: 2; Jurkat NFkB inh: 11; 697 NFkB inh: 1; Gli-Sufu block: 13

Results for CCCN(CCC)CCNC(=O)c1cc2c(=O)n(CC)c3ccccc3c2s1 ?
Mdm2-MdmX inh: 71*; Beta cell apopt: 7; Jurkat NFkB inh: -38; 697 NFkB inh: 4; Gli-Sufu block: 24; Mdm2-MdmX conf: 46*; Full FLuc ctr: 69*

What do the screens show for `COC(=O)c1ccc2c(=O)[nH]c(COC(=O)c3[nH]c(C)c(C(C)=O)c3C)nc2c1`?
Mdm2-MdmX inh: 28; Beta cell apopt: -3; Jurkat NFkB inh: -1; 697 NFkB inh: 2; Gli-Sufu block: -2

What do the screens show for `COc1ccccc1/C=N/NC(=O)C(=O)NCc1cccnc1`?
Mdm2-MdmX inh: 27; Beta cell apopt: -4; Jurkat NFkB inh: -11; 697 NFkB inh: 20; Gli-Sufu block: -3

Results for CCOc1ccc2[nH]c3c(NCCCOC)ncnc3c2c1 ?
Mdm2-MdmX inh: -65; Beta cell apopt: -4; Jurkat NFkB inh: -28; 697 NFkB inh: -50; Gli-Sufu block: 1

Results for COc1ccc(Nc2nc(N3CCOCC3)nc(N3CCOCC3)n2)cc1Cl ?
Mdm2-MdmX inh: 61*; Jurkat NFkB inh: -30; 697 NFkB inh: 10; Gli-Sufu block: 11; Mdm2-MdmX conf: 22

How did O=C(Cn1c(COc2ccccc2)nc2ccccc21)Nc1cc(Cl)ccc1Cl do in these assays?
Mdm2-MdmX inh: 89*; Beta cell apopt: 12; Jurkat NFkB inh: -1; 697 NFkB inh: 9; Gli-Sufu block: 5; Mdm2-MdmX conf: 71*; Full FLuc ctr: 104*

What do the screens show for `CCC1C(=O)N=C(SCC(=O)Nc2nc3ccccc3s2)NC1=O` (centres undefined)?
Mdm2-MdmX inh: 72*; Beta cell apopt: -2; Jurkat NFkB inh: 2; 697 NFkB inh: 11; Gli-Sufu block: -3; Mdm2-MdmX conf: 18

Results for CC1c2ccccc2SC(CCCN(C)C)c2ccccc21 (centres undefined) ?
Mdm2-MdmX inh: 52*; Beta cell apopt: 3; Jurkat NFkB inh: -9; 697 NFkB inh: -12; Gli-Sufu block: 19; Mdm2-MdmX conf: 3

How did COc1cc(OC)cc(-c2sc3ccc(OC)cc3c2-c2ccc(OCCN3CCCCC3)cc2)c1 do in these assays?
Mdm2-MdmX inh: 63*; 697 NFkB inh: -15; Gli-Sufu block: 1; Mdm2-MdmX conf: 19

Results for COc1ccc(-c2nc(-c3ccc(Br)o3)no2)cc1OC ?
Mdm2-MdmX inh: -51; Beta cell apopt: -1; Jurkat NFkB inh: -91; 697 NFkB inh: -60; Gli-Sufu block: -38

How did CC(C)(CC(=O)O)CC(=O)N1CCCN(c2nccc(C(F)(F)F)n2)CC1 do in these assays?
Mdm2-MdmX inh: -8; Beta cell apopt: 2; Jurkat NFkB inh: -17; 697 NFkB inh: 9; Gli-Sufu block: -2

Results for COc1cccc(/C=N/NC(=O)CNC(=O)COc2cccc(C)c2)c1O ?
Mdm2-MdmX inh: 54*; Beta cell apopt: 35; Jurkat NFkB inh: 17; 697 NFkB inh: 1; Gli-Sufu block: 1; Mdm2-MdmX conf: 47*; Full FLuc ctr: 45*

What do the screens show for `CCn1cc(CN2CCC(C(=O)Nc3cccc(-c4cccc(F)c4)c3)CC2)cn1`?
Mdm2-MdmX inh: 7; Beta cell apopt: -4; Jurkat NFkB inh: -1; 697 NFkB inh: -41; Gli-Sufu block: 18

Results for COc1ccc(C2CC(c3cccs3)=NN2C(=O)CSC2=NCCS2)cc1 (centres undefined) ?
Mdm2-MdmX inh: 54*; Beta cell apopt: -2; Jurkat NFkB inh: -9; 697 NFkB inh: 3; Gli-Sufu block: 15; Mdm2-MdmX conf: 14

What do the screens show for `O=C(CCN1C(=O)/C(=C\c2cccc(Br)c2)SC1=S)N1CCOCC1`?
Mdm2-MdmX inh: 61*; Beta cell apopt: -40; Jurkat NFkB inh: 34; 697 NFkB inh: 9; Gli-Sufu block: 4; Mdm2-MdmX conf: 47*; Full FLuc ctr: 21

Results for CC1CC(C)CN(C(=O)C(C)N(C)CC(=O)Nc2ccc(Cl)cc2)C1 (centres undefined) ?
Mdm2-MdmX inh: 9; Beta cell apopt: 4; Jurkat NFkB inh: 6; 697 NFkB inh: -3; Gli-Sufu block: -1

How did Cc1ccccc1C(=O)N1CCN(c2ccc(NC(=O)CSc3ccc(Cl)cc3)cc2)CC1 do in these assays?
Mdm2-MdmX inh: 61*; Beta cell apopt: 9; Jurkat NFkB inh: 2; 697 NFkB inh: -62; Gli-Sufu block: -3; Mdm2-MdmX conf: 49*; Full FLuc ctr: 42*

Results for CC(Oc1ccc(Br)cc1)C(=O)Nc1ccncc1 (centres undefined) ?
Mdm2-MdmX inh: -14; Beta cell apopt: 0; Jurkat NFkB inh: 18; 697 NFkB inh: 7; Gli-Sufu block: 2

Results for CCCCNC(=O)Cc1ccc(C)cc1 ?
Mdm2-MdmX inh: -5; Beta cell apopt: -5; Jurkat NFkB inh: -3; 697 NFkB inh: 26; Gli-Sufu block: -13

Results for Cc1cc(S(=O)(=O)Nc2ccc(C(=O)NCCCN3CCCC3=O)cc2)ccc1F ?
Mdm2-MdmX inh: 32; Jurkat NFkB inh: -2; 697 NFkB inh: 5; Gli-Sufu block: -7

How did Cc1cc(C)cc(NC(=O)c2c(C)nc3ccccn23)c1 do in these assays?
Mdm2-MdmX inh: 16; Beta cell apopt: -5; Jurkat NFkB inh: 5; 697 NFkB inh: 7; Gli-Sufu block: 2

What do the screens show for `COc1ccc(NC(=O)CSc2nc(-c3ccc(C)cc3)cc(C(F)(F)F)c2C#N)cc1`?
Mdm2-MdmX inh: 26; Beta cell apopt: -6; Jurkat NFkB inh: -31; 697 NFkB inh: -91; Gli-Sufu block: 6

Results for Cc1ccc(NC(=O)NC2CCCc3ccccc32)cc1 (centres undefined) ?
Mdm2-MdmX inh: 6; Beta cell apopt: 3; Jurkat NFkB inh: 9; 697 NFkB inh: -19; Gli-Sufu block: -16

What do the screens show for `COc1ccc(-c2cc3c(=O)n(CC(=O)NCCCN4CCC(N5CCCCC5)CC4)nc(C)n3n2)cc1`?
Mdm2-MdmX inh: 99*; Beta cell apopt: -12; Jurkat NFkB inh: -36; 697 NFkB inh: -14; Gli-Sufu block: -1; Mdm2-MdmX conf: 100*; Full FLuc ctr: 46*

What do the screens show for `Cc1ccc2oc(C(Cl)(Cl)Cl)cc(=O)c2c1`?
Mdm2-MdmX inh: 74*; Beta cell apopt: 12; Jurkat NFkB inh: 49; 697 NFkB inh: -4; Gli-Sufu block: 43; Mdm2-MdmX conf: 53*; Full FLuc ctr: 60*

Results for COc1cc(/C=N/NC(=O)Cc2cccs2)c([N+](=O)[O-])cc1OC ?
Mdm2-MdmX inh: 1; Jurkat NFkB inh: 9; 697 NFkB inh: 1; Gli-Sufu block: 1
